Sampled rows, rich in hits. Any-hit rate of the full collection: about 14%.
LASV entry inh: qHTS for Inhibitors of binding or entry into cells for Lassa Virus; Lassa virus pseudotype entry inhibition, cell reporter; Potency, µM (titrated, usually from 37.9 µM), for inactives: top-dose activity change, negative = inhibition, hits mostly inhibitors; hit rate 1.2% among 300,000; AID 540256, 2011; calls by dose curve; tested in HEK293 cells; further: potency means the concentration at half of the fitted maximal effect; nearly all actives have a fitted effect of over 50% in size
Pf growth 48h: Primary qHTS for delayed death inhibitors of the malarial parasite plastid, 48 hour incubation | AID 504832, 2011 | hit rate 5.9% among 310,000 | P. falciparum luciferase growth in erythrocytes, 48 h | Potency, µM (top dose mostly 28.7 µM), for the others: at the top dose activity change, negative = inhibition, usual class: inhibitors; further: potency means the concentration at half of the fitted maximal effect
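Parasite viability was followed by luminescence of a genomically integrated firefly luciferase. Cultures held 0.1% parasitemia at 2% hematocrit (final), incubated under 5% CO2 at 37 C.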
HCMV inh: qHTS Assay for inhibitors of the human cytomegalovirus (HCMV). AID 1259415, 2018. activity change, negative = inhibition, % at 57.5 µM. hit rate 4.5% among 410,000. HFF cells, HCMV-luciferase reporter, 72 h; hits give low values; in the data active means activity change below about -60%; inconclusive means no clear call, values can overlap the other calls; inactive means above about -39%
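Human foreskin fibroblasts infected with luciferase-reporter HCMV at MOI 1 PFU/cell, compounds at two doses. Luciferase measured 72 h post infection; normalized to buffer-only basal and Salinomycin (10uM) controls.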
Marburg entry inh: qHTS for inhibitors of binding or entry into cells for Marburg Virus | Marburg virus pseudotyped entry inhibition, cell reporter | Potency, µM (titrated, usually from 37.8 µM), for inactives: at the highest dose activity change, negative = inhibition, most hits filed as inhibitors | hit rate 1.8% among 300,000 | AID 540276, 2011; calls by dose curve; tested in HEK293 cells; further: potency means the concentration at half of the fitted maximal effect
Pf growth 96h: Primary qHTS for delayed death inhibitors of the malarial parasite plastid, 96 hour incubation; Potency, µM (doses to about 28.7 µM), for the others: at the highest dose activity change, negative = inhibition, hits mostly inhibitors; P. falciparum luciferase reporter growth, 96 h; hit rate 6.9% among 320,000; further: potency means the concentration at half of the fitted maximal effect
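Two-generation exposure (96 h) targets delayed-death phenotype. Reporter parasites carrying integrated firefly luciferase, in red cells at 2% hematocrit and 0.05% parasitemia final, kept at 37 C, 5% CO2; luminescence loss indicates inhibition.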
HCV inh: qHTS Assay for Inhibitors of Hepatitis C Virus (HCV). Huh7.5.1 HCVcc-Cre infection, luciferase reporter, 44 h. Potency, µM (titrated, usually from 41.8 µM), inactives show at the top dose activity change, negative = inhibition, actives largely listed as inhibitors. hit rate 3.4% among 340,000; further: potency means the concentration at half of the fitted maximal effect
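After 44 h co-culture of compound, cells and HCVcc-Cre (~0.5 moi), substrate is added for 15 min at room temperature and luciferase measured over 15 sec. Cells were seeded at 1,000/well and pre-cultured 4 h.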
Numbers without * were called inactive; [ ] = dose if it differs, or a comment. Unless noted, the call rests on the fitted dose curve; in most records, active means well fitted inhibition curve with a large enough effect; inconclusive means small, poorly fitted or top-dose-only effect, or another doubt; inactive means no such curve, though single readings can be large or run the other way. On the % scale 0 is the no-effect control and ±100 the full control effect.

`COc1ccccc1CNc1ncnc2sccc12` gave LASV entry inh inconclusive, Pf growth 48h -27.9%, HCMV inh -75.9*, Marburg entry inh 6.31µM*, Pf growth 96h -24.7% and HCV inh inconclusive.
`CN(C)CCN(C)Cc1c2ccccc2c(CN(C)CCN(C)C)c2ccccc12` gave LASV entry inh inconclusive, Pf growth 48h 6.57µM*, HCMV inh inconclusive, Marburg entry inh inconclusive, Pf growth 96h 1.65µM* and HCV inh 3.98µM*.
Screening Cc1ccc(-n2ncc(C(=O)NCCc3ccccc3)c2C2CCN(C(=O)OC(C)(C)C)CC2)c(C)c1 returned LASV entry inh inconclusive and HCMV inh 33.2.
Screening CCOC(=O)c1cccn1C1C(=O)N(Cc2ccc(Cl)nc2)c2c(F)cccc21 (stereo not drawn) returned HCMV inh -4.6.
Cc1ccc(OCC(=O)Nc2ccc(S(=O)(=O)Nc3cc(C)nc(C)n3)cc2)c(Br)c1 was read as LASV entry inh -0.8%[46.1 µM] and HCMV inh 23.2.
COCc1cc(=O)[nH]c(SCC(=O)c2ccccc2)n1 was read as LASV entry inh inconclusive, Pf growth 48h 2.08µM*, HCMV inh 3.6, Marburg entry inh -13.8%, Pf growth 96h -20.2% and HCV inh 14.5%.
COc1ccc(-c2oc3ccc(-c4ccc5c(c4)OCO5)cc3c2C#CC2(O)CCCCC2)cc1 was read as HCMV inh 35.2 and HCV inh inconclusive.
For Cc1ccc2cc(CN(Cc3ccco3)C(=S)NCC3CCCO3)c(=O)[nH]c2c1 (stereo not drawn) the results were LASV entry inh -24.5%, Pf growth 48h -3.6%, Marburg entry inh inconclusive, Pf growth 96h 3.7µM* and HCV inh -16.3%.
`O=C(CN(C1CCCCC1)S(=O)(=O)c1ccc(F)cc1)NCC1CCCO1` (stereo not drawn) gave LASV entry inh inconclusive, HCMV inh 0.0, Marburg entry inh -11.2%[46.1 µM] and HCV inh inconclusive.
Screening O=C(COC(=O)c1ccc2ccccc2c1O)NCC(F)(F)F returned Pf growth 48h 23.9%, HCMV inh 9.2, Pf growth 96h 18.1% and HCV inh 21.7%.
For CN(C)S(=O)(=O)c1ccc(C(=O)N2CCCC2c2nc3ccccc3s2)cc1 (stereo not drawn) the results were LASV entry inh 0.3%, Pf growth 48h inconclusive, HCMV inh 11.8, Marburg entry inh 2.2%, Pf growth 96h inconclusive and HCV inh -6.2%.
CC(=O)N1CCN(c2ccc(NC(=S)NC(=O)COc3ccc(C(C)(C)C)cc3)cc2)CC1 was read as LASV entry inh 7.6%, Pf growth 48h 22.6%, HCMV inh inconclusive, Marburg entry inh inconclusive, Pf growth 96h inconclusive and HCV inh inconclusive.
`Cc1cccc(OCC(=O)NCC(=O)N/N=C/c2ccccc2)c1` gave LASV entry inh 6.5%[46.1 µM], Pf growth 48h 23.5%, HCMV inh 6.8, Marburg entry inh 0.7%[46.1 µM], Pf growth 96h 27.0% and HCV inh 10.7%.
`COc1ccc(CN2CCNC(=O)C2CC(=O)NC2CCCC2)cc1OC` (stereo not drawn) gave LASV entry inh -19.4%, Pf growth 48h -15.0%, HCMV inh -12.5, Marburg entry inh 27.5%, Pf growth 96h inconclusive and HCV inh 16.9%.
`CC(C)[C@]1(c2ccccc2)ON(c2ccccc2C(F)(F)F)C1=O` gave Pf growth 48h 1.85µM*, Pf growth 96h 4.65µM* and HCV inh -7.5%.
Screening Cc1cc(OCC(O)CN2C(C)CCCC2C)ccc1C(C)C (stereo not drawn) returned LASV entry inh inconclusive, Pf growth 48h 9.28µM*, HCMV inh 7.1, Marburg entry inh inconclusive, Pf growth 96h inconclusive and HCV inh -22.6%.
Screening CCOc1ccc(-c2nc(C#N)c(NCc3ccc4c(c3)OCO4)o2)cc1 returned LASV entry inh 4.5%, Pf growth 48h 21.9%, HCMV inh -4.6, Marburg entry inh 9.0%, Pf growth 96h 8.28µM* and HCV inh inconclusive.
CCCS(=O)(=O)c1ncc(Cl)c(C(=O)Nc2c(C(=O)Nc3ccccc3)oc3ccccc23)n1 was read as LASV entry inh inconclusive, HCMV inh -31.2 and Marburg entry inh -15.2%[46.1 µM].
Screening CC(C)OCCCNc1sc(S(=O)(=O)c2ccccc2)nc1S(=O)(=O)c1ccc(Cl)cc1 returned LASV entry inh -16.1%[46.1 µM], HCMV inh -19.1 and Marburg entry inh -23.4%[46.1 µM].
Screening CCc1ccc(NC(=O)c2cc3c(=O)n(Cc4cccs4)ccc3nc2C)cc1 returned LASV entry inh inconclusive and HCMV inh -20.9.
`O=C(NCc1ccc(Cl)cc1)N1CCN(S(=O)(=O)c2ccccc2)CC1` gave LASV entry inh inconclusive, Pf growth 48h -38.7%, HCMV inh -66.6*, Marburg entry inh -15.7%[46.1 µM], Pf growth 96h 10.8% and HCV inh -3.0%.
O=C1CCCC/C=C\C[C@H](CC(=O)N(CCO)Cc2ccccc2)C(=O)N[C@@H](c2ccccc2)CO1 was read as HCMV inh -63.1* and HCV inh 13.3%.
COc1cccc(C2CC(OCCF)=CC(=O)O2)c1 (stereo not drawn) was read as HCMV inh -6.2.
`CC1CCCCN1Cc1nc2c(c(=O)n(C)c(=O)n2C)n1CCc1ccccc1` (stereo not drawn) gave LASV entry inh -12.7%, Pf growth 48h -15.5%, HCMV inh -66.9*, Marburg entry inh -6.1%, Pf growth 96h inconclusive and HCV inh -1.8%.
Screening CN(Cc1ccccc1)Cc1nc2c(c(=O)n(C)c(=O)n2C)n1Cc1ccccc1Cl returned LASV entry inh inconclusive, HCMV inh -8.3, Marburg entry inh inconclusive, Pf growth 96h inconclusive and HCV inh inconclusive.
`O=C(N[C@@H]1C/C=C\C[C@H](CC(=O)N(CCO)Cc2ccccc2)C(=O)N[C@@H](Cc2ccccc2)COC1=O)OCC1c2ccccc2-c2ccccc21` gave HCMV inh -68.8* and HCV inh -18.2%.
Screening C/C=C/C(=O)OCC(=O)Nc1nc2ccc(C)cc2s1 returned LASV entry inh 17.6%, HCMV inh 38.3, Marburg entry inh -27.3%, Pf growth 96h 10.4µM* and HCV inh -5.1%.
For COc1ccc(N=C2SC(CC(=O)Nc3ccccc3)C(=O)N2Cc2ccccn2)cc1 (stereo not drawn) the results were LASV entry inh inconclusive, Pf growth 48h inconclusive, HCMV inh 7.3, Marburg entry inh inconclusive, Pf growth 96h inconclusive and HCV inh inconclusive.
Screening COc1ccc(/C=C/C(=O)c2cc(F)ccc2OC(=O)c2ccc(OC)c(OC)c2)cc1OC returned LASV entry inh inconclusive, Pf growth 48h inconclusive, HCMV inh -3.3, Marburg entry inh inconclusive, Pf growth 96h -7.9% and HCV inh -19.3%.
CC(C)CC(NC(=O)CCCNC(=O)CCC(=O)OC1O[C@H]2OC3(C)CC[C@H]4[C@H](C)CCC(C1C)C24OO3)C(=O)O (stereo partly drawn) was read as LASV entry inh inconclusive, Pf growth 48h inconclusive, HCMV inh -63.1*, Marburg entry inh inconclusive, Pf growth 96h inconclusive and HCV inh inconclusive.
